We go through 87 compounds from PubChem BioAssay AID504652 (National Center for Advancing Translational Sciences (NCATS), 2011).

Among all 360,000 compounds or so, about 11,000 (3.1%) were called active. What follows is part of a selection rich in actives, with near analogues and random picks from the rest. A number with no mark means an inactive call. No stated cut-off is given here; in the data, active means activity change below about -30%; inactive means the rest.
On the % scale 0 is the no-effect control and ±100 the full control effect.

D(1A) dopamine receptor (Homo sapiens), sequence (P21728 whole entry, looked up): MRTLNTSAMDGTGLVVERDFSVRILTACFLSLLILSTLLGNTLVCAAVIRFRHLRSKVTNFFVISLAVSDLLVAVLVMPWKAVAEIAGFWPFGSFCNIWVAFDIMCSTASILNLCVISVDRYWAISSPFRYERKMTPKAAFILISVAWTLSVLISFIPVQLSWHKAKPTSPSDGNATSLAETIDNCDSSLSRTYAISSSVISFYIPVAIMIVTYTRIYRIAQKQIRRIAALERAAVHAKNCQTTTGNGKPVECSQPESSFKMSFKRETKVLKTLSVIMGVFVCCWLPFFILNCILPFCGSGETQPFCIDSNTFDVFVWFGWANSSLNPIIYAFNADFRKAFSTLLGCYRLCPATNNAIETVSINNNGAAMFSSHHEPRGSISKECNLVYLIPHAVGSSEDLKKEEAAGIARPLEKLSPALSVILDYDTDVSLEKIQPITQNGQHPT

The experiment has as its target D(1A) dopamine receptor (Homo sapiens) (UniProt P21728). Briefly: Antagonist of Human D 1 Dopamine Receptor: qHTS. The note with it: HEK293 TREx D1 cells, calcium flux, dopamine EC80; at 10 µM; stronger effect = lower value. An outline of the steps: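 HEK293 T-REx cells expressing inducible, force-coupled D1 receptor; no-wash Ca dye, 30–90 min RT. Cmpd → 180 s read at 1 Hz → EC80 DA → 180 s read.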
In general terms: Quantitative high-throughput screening tests each substance at several concentrations.
As for `N#Cc1nc(-c2ccc(OCc3ccccc3)cc2)oc1NCCCN1CCOCC1`, the activity change, negative = inhibition was -46.5% (active). Under `CCOC(=O)c1ccc(NC(=O)C2CC(=O)N(c3ccc4c(c3)OCCO4)C2)cc1` (configuration not stated) stands 6.91%; under `Cc1cccc(C2c3[nH]c4ccccc4c3CCN2C(=O)c2cc(-c3cccn3C)n[nH]2)n1` (configuration not stated), 8.11%. In the case of `COc1cc(NS(=O)(=O)c2ccc(NC(=O)c3ccc(S(=O)(=O)N4CCCCC4)cc3)cc2)ncn1`, the activity change, negative = inhibition is -62.1% (active). Regarding `CC(=O)N1C(=O)/C(=C2\SC(=S)N(NC(=O)c3ccc(O)cc3)C2=O)c2ccccc21`, the activity change, negative = inhibition was 2.62%.

In the case of `O=C(NCCc1ccccc1)c1cnc2sc(N3CCCC3)nn2c1=O`, the activity change, negative = inhibition was 8.92%. `COc1ccc(N2C(=O)CS(=O)(=O)C23C(=O)N(Cc2ccc(C)cc2)c2ccccc23)cc1Cl` (configuration not stated): the activity change, negative = inhibition is -16%. Under `CCOc1ccc(-c2n[nH]c3c2C(c2ccccc2OC)N(c2ccc(Br)cc2)C3=O)cc1` (configuration not stated) stands 9.65%.

In the case of `CC(C)(C)C(=O)/C(C#N)=C/c1ccc(O)cc1`, the activity change, negative = inhibition is -33.6% (active). As to `CC1CC1C(=O)OCC(=O)c1c(N)n(C)c(=O)n(C)c1=O` (configuration not stated), the activity change, negative = inhibition is 5.53%. For the compound `COc1ccccc1NC(=O)c1cc(C2CC2)nc2c1c(C)nn2-c1ccc(C)cc1`, the activity change, negative = inhibition is 3.81%.

Regarding `c1cnn(-c2cc(N3CCOCC3)ncn2)c1`, the activity change, negative = inhibition is 3.42%. For `COc1cccc(CNC(=O)Cn2ncn3c(cc4ccccc43)c2=O)c1`, the activity change, negative = inhibition is 2.91%.

As to `CCOc1ccc(NC(=O)C(=O)NCCc2csc3nc(-c4ccccc4F)nn23)cc1`, the activity change, negative = inhibition is -3.3%. Regarding `COc1cccc(CNS(=O)(=O)c2ccc3c(c2)N(C(C)=O)CCS3)c1`, the activity change, negative = inhibition was 3.44%. Take `Cc1ccccc1NC(=O)c1cc2c([nH]c1=O)CC(C)(C)CC2=O`: the activity change, negative = inhibition is -6.86%. As for `CCSc1ncc(Cl)c(C(=O)Nc2c(C(=O)c3ccccc3)oc3ccccc23)n1`, the activity change, negative = inhibition was -6.04%.

On to `CCOC(=O)c1c(C)[nH]c(C)c1S(=O)(=O)NCC(=O)NCc1cccc(C)c1`, for which the activity change, negative = inhibition was 13.9%. Under `Oc1ccc(Cl)cc1C1C=C(c2ccc3c(c2)OCO3)NC(c2ccc(F)c(Br)c2)N1` (configuration not stated) stands -22.1%. Consider `COc1ccc(C2NC(=O)N(C)C3=C2C(=O)N(c2ccc(C(=O)O)cc2)C3)cc1` (configuration not stated), for which the activity change, negative = inhibition is -10.6%. Regarding `Cc1ccc(-n2ncc3c(NCCCn4ccnc4)ncnc32)cc1Cl`, the activity change, negative = inhibition was -30.7% (active). The value for `COc1ccc(C2=NC(c3ccncc3)=Nc3ccc(Br)cc3N2)cc1` was -11.7%.

As for `COc1ccc(C(=O)NCCn2nc(C)cc2C)cc1OC1CCN(C(C)=O)CC1`, the activity change, negative = inhibition is 1.96%.

Turning to `CC(=O)N[C@@H](C)C(=O)N1CCC(n2nccc2NC(=O)CCCc2ccccc2)CC1`, the activity change, negative = inhibition is -35.7% (active). `Cc1ccc(S(=O)(=O)N2CCCc3cc(NS(=O)(=O)c4cc(C)ccc4C)ccc32)cc1`: the activity change, negative = inhibition was -3.71%.

Turning to `Clc1cccc(Cl)c1OCCOCCNCc1ccccc1`, the activity change, negative = inhibition was -39.7% (active).

Turning to `Cc1c(C)n(Cc2ccc(Cl)cc2)c2ccc(C(=O)NCCc3ccc(S(N)(=O)=O)cc3)cc12`, the activity change, negative = inhibition was -36.4% (active).

Consider `CCn1cc(/C=C(\NC(=O)c2cc(OC)c(OC)c(OC)c2)C(=O)N2CCN(C)CC2)c2ccccc21`, for which the activity change, negative = inhibition was 3.95%. With `Cc1ccc(C)c2sc(NC(=O)c3ccc(S(=O)(=O)N4CCCC4)cc3)nc12`, the activity change, negative = inhibition was 5.67%. Turning to `COC(=O)c1ccc(NC(=O)C(C)N2C(=O)c3ccccc3C2=O)cc1` (configuration not stated), the activity change, negative = inhibition is -2.2%. On to `COc1cc(OC)c2ccc(=O)oc2c1C(CCN1CCN(c2ccccc2)CC1)c1ccc2c(c1)OCO2` (configuration not stated), for which the activity change, negative = inhibition was -83.8% (active). For `O=C(NCc1ccccc1Cl)c1cccn1-c1nnc(N2CCCCC2)s1`, the activity change, negative = inhibition was -10.7%. As for `Cc1nn(C)c2c1c(C(F)(F)F)cc(=O)n2C(C)C(=O)NCc1ccc(Cl)cc1` (configuration not stated), the activity change, negative = inhibition was 16.7%.

With `Cc1cccc(CSc2nnc(C)c(=O)n2N)c1`, the activity change, negative = inhibition was -16.8%.

As for `Cc1cccc(OCC(=O)Nc2ccccc2F)c1`, the activity change, negative = inhibition is -0.963%. Under `CCCOc1ccc(-c2cccc(NS(=O)(=O)c3ccccc3)c2)nn1` stands -24.2%; under `CN(c1ccccc1)S(=O)(=O)c1cccc(NC(=O)Cc2ccc(Cl)cc2)c1`, -23.4%; under `O=C(CCS(=O)(=O)c1ccc2c(c1)NC(=O)CO2)Nc1cccc(C(F)(F)F)c1`, 1.28%.

As to `OCCC1CN(Cc2ccc(Oc3ncccn3)cc2)CCN1CCc1ccccc1` (configuration not stated), the activity change, negative = inhibition was -6.31%. Turning to `Cc1ccsc1C1C(C#N)=C(N)OC2=C1C(=O)CC(C)C2` (configuration not stated), the activity change, negative = inhibition was -22.6%. Regarding `CCCCC(=O)Nc1nc(C)c(-c2csc(Nc3ccc(Cl)cc3)n2)s1`, the activity change, negative = inhibition is 103%. Consider `CC(=O)Cc1nsc(NC(=O)c2ccc(Cl)cc2Cl)n1`, for which the activity change, negative = inhibition is -11.9%.

Consider `COc1ccc(/C=C/c2nc(C#N)c(NCc3ccc(F)cc3)o2)cc1OC`, for which the activity change, negative = inhibition was -16%.

For `Cc1ccc(NC(=O)CCNS(=O)(=O)c2ccc3c(c2)oc(=O)n3C)cc1C`, the activity change, negative = inhibition is -0.228%. With `CCc1ccc(S(=O)(=O)n2ccnc2)cc1`, the activity change, negative = inhibition is -16.9%. The value for `CCOC(=O)c1cc(-c2ccccc2)n(-c2cccc(C(=O)Nc3cc(OC)cc(OC)c3)c2)c1C` was -24.9%; that for `COc1ccc(NC(=O)COCc2cc(-c3ccco3)on2)cc1` was 8.36%. For `COc1cccc(NC(=O)CN(C)C(=O)c2ccccc2CCc2ccccc2)c1`, the activity change, negative = inhibition was 3.89%. For `COc1ccc(N(C)S(=O)(=O)c2ccc3c(c2)CC(C)N3C(=O)C2CC2)c(OC)c1` (configuration not stated), the activity change, negative = inhibition is -41.8% (active). The value for `COc1ccc(CCNC(=O)C(=O)NCc2ccccc2C)cc1OC` was 3.05%; that for `CCCNC(=O)C(CC)n1nc(CC)n2c(cc3oc(C)cc32)c1=O` (configuration not stated) was 5.42%; that for `COc1ccccc1CNS(=O)(=O)c1ccc(C)cc1` was -13.9%. Take `O=C(CSc1ncc(CO)n1Cc1ccc(Cl)cc1)NCc1ccc(F)cc1`: the activity change, negative = inhibition was -8.7%. Take `NC(=O)c1ccc(NC(=O)COC(=O)c2ccc([N+](=O)[O-])cc2)cc1`: the activity change, negative = inhibition is 1.67%. `O=S(=O)(NCC1CN(S(=O)(=O)c2ccc3c(c2)OCCO3)C1)c1c(F)cccc1F`: the activity change, negative = inhibition was 2.66%.

With `COc1ccccc1NC(=O)CCN1CCN(c2ccc(Cl)cc2)CC1`, the activity change, negative = inhibition is -41% (active). The value for `Cc1cccc(OCC(=O)NC2CC(C)(C)NC(C)(C)C2)c1` was 0.221%; that for `Cc1ccccc1Nc1nc(N)nc(COC(=O)CCC(=O)c2ccc(F)cc2)n1` was -23.2%; that for `Cc1cccc(NC(=O)c2nc(S(=O)(=O)Cc3ccccc3)ncc2Cl)c1` was -28.7%. Consider `N#Cc1c(NC(=O)CCCl)sc2c1CCCCC2`, for which the activity change, negative = inhibition is -30.1% (active). `O=[S+]([O-])(c1ccc(OC(F)(F)F)cc1)N1CCN([S+](=O)([O-])c2ccc3c(c2)OCCO3)CC1`: the activity change, negative = inhibition is -7.55%. For the compound `O=C(Nc1ccc(C(=O)OCc2cc(=O)n3nc(C4CC4)sc3n2)cc1)c1ccc(F)cc1`, the activity change, negative = inhibition is 4.99%. Under `O=S(=O)(c1ccccc1)N(Cc1cccc(F)c1)c1ccccc1` stands -30.7% (active). Take `CCSc1nsc(NC(=O)Nc2cccc(C(C)=O)c2)n1`: the activity change, negative = inhibition was -35% (active).

Turning to `COc1ccc(-c2nn3c(-c4ccc(OC)cc4)nnc3c3ccccc23)cc1`, the activity change, negative = inhibition is -13.1%. The value for `COc1cc(OC)c(NC(=O)c2c3c(nn2C)-c2ccccc2SC3)cc1Cl` was 2.27%; that for `COc1ccc2cc1Oc1ccc(cc1)C[C@H]1c3cc(c(OC)cc3CCN1C)Oc1c(O)c(OC)cc3c1[C@H](C2)N(C)CC3` was -27.6%; that for `COc1cccc(C2/C(=C(/O)c3ccncc3)C(=O)C(=O)N2CCCN(C)C)c1` (configuration not stated) was -21.5%. In the case of `CCN(CC)CCNC(=O)CN1N=C(c2ccc(OC)cc2)CCC1=O`, the activity change, negative = inhibition was 7.52%. Turning to `CC(=O)Oc1ccccc1C(=O)Nc1ncc([N+](=O)[O-])s1`, the activity change, negative = inhibition is -33.9% (active).

For the compound `COC(=O)c1c(NC(=O)C(C)Oc2ccc(Cl)c(C)c2)sc(C)c1C` (configuration not stated), the activity change, negative = inhibition is 14.5%. Regarding `COc1cc(OC)cc(-c2nc3nc(C)c(CCC(=O)NCc4ccco4)c(C)n3n2)c1`, the activity change, negative = inhibition was -2.94%. As to `CC(C)CC(NS(=O)(=O)c1ccc2c(c1)oc(=O)n2C)C(=O)NCc1ccccc1Cl` (configuration not stated), the activity change, negative = inhibition was 14.8%.

Turning to `CCOC(=O)c1c(C)oc2ccc(N(C(=O)c3ccncc3)S(=O)(=O)c3ccc(CC)cc3)cc12`, the activity change, negative = inhibition is -12.9%. The value for `Cc1cccc(NC(=O)N2CCN(C)c3ncccc32)c1C` was -0.945%. With `Cc1cc(/C=C(/C#N)C(=O)Nc2ccc(Cl)cc2)c(C)n1-c1cccnc1`, the activity change, negative = inhibition was -14.3%.

Turning to `CCCCN1C(=O)C(C)=C(C)C1OCCc1ccc(OC)c(OC)c1` (configuration not stated), the activity change, negative = inhibition is 2.6%. With `CCOC(=O)C1CCN(c2nc3c(S(=O)(=O)c4ccc(CC)cc4)nnn3c3ccc(Cl)cc23)CC1`, the activity change, negative = inhibition was -7.85%.

Take `Cc1cccc(N2CCN(S(=O)(=O)c3ccc(-c4cc(C)no4)s3)CC2C)c1` (configuration not stated): the activity change, negative = inhibition was -39.9% (active). As for `CC(=O)c1sc(N2C(=O)c3oc4ccccc4c(=O)c3C2c2ccc(C)cc2)nc1C` (configuration not stated), the activity change, negative = inhibition was 1.92%.

As to `CC(C)Oc1ccc(CNC(=O)C2CCN(c3nc4ccccc4n(C)c3=O)CC2)cc1`, the activity change, negative = inhibition is 18.8%. With `Cc1ccc2oc3c(c(=O)c2c1)C(c1ccc(O)cc1)N(Cc1ccc2c(c1)OCO2)C3=O` (configuration not stated), the activity change, negative = inhibition is 0.447%. For `Cc1cccc(CS(=O)(=O)c2ncc(Cl)c(C(=O)Nc3ccc(F)cc3)n2)c1`, the activity change, negative = inhibition is -44.7% (active). As for `Cc1ccc(-c2nn(CCC(=O)Nc3ccc(OC(F)(F)F)cc3)c(=O)c3ccccc23)cc1`, the activity change, negative = inhibition was -11%. Consider `Cn1nnc(NC(=O)CSc2ncn[nH]2)n1`, for which the activity change, negative = inhibition was -31.7% (active).

Turning to `O=C1C=C(c2cc(C(F)(F)F)cc(C(F)(F)F)c2)C[C@@H](c2ccc3c(c2)OCO3)C1`, the activity change, negative = inhibition was -12.8%. As for `CCOC(=O)c1cccc(NS(=O)(=O)c2cn(C)c(C)n2)c1`, the activity change, negative = inhibition is 0.648%.
